# Assay outcomes as filed in PubChem BioAssay.
# Only some compounds are listed: those with a hit (about 1.7% of all), similar ones and a draw of the others.
# PfHsp40 rescue – restores yeast growth despite PfHsp40 toxicity; growth rescue, % at 12.5 µM; S. cerevisiae expressing PfHsp40, growth rescue, ATP luminescence; AID 504582; actives 0.68% (n = 340,000); in the data active = growth rescue above about 28%, passing the limit was not always enough;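 also: yeast W303a lacking pdr1 and pdr3 grown in galactose medium; growth measured after three days at 30 °C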
# SARS 3CLpro inh-1 – SARS-CoV 3CLpro protease inhibition | P0C6X7 | recombinant SARS-CoV 3CLpro, quenched FRET peptide cleavage | inhibition, % at 6 µM | actives 0.14% (n = 290,000); in the data active = inhibition above about 12%
# VHR inh abs – inhibitors of human VHR1 phosphatase (DUSP3). P51452. recombinant VHR phosphatase, pNPP absorbance. inhibition, % at 13.3 µM. actives 0.52% (n = 290,000). AID 1654; in the data active = inhibition above about 50%
# Target sequence (P51452 whole entry, looked up): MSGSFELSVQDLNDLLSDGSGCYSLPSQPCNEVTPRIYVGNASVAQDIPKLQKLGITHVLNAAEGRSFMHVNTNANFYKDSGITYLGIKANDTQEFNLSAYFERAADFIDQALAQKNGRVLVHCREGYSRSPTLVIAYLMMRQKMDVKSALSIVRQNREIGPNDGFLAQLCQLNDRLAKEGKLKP
# Vc quorum ag – quorum light induction in luxS cqsA deficient V. cholerae; V. cholerae BH1578 lux reporter, luminescence, 6 h; activation, % at 18.7 µM; actives 0.16% (n = 350,000); AID 588436; in the data active = activation mostly above about 9.7%, no sharp cut-off
# MazF activator – MazEF (E. coli) toxin RNase activation | FAM/BHQ RNA-DNA oligo cleavage fluorescence, 5 h | activation, % at 20 µM | actives 0.32% (n = 350,000) | AID 504720; in the data active = activation above about 50%
# Target sequence (P0AE70 whole entry, looked up): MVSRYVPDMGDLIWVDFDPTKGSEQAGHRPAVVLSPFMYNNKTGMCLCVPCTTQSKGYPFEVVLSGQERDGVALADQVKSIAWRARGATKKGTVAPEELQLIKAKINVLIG
# BJeLR viability – kills HRASV12-expressing BJeLR cells; inhibition, % (test concentration not listed); AID 1554; BJeLR (HRASV12) viability, CellTiter-Glo ATP luminescence, 48 h; actives 0.17% (n = 300,000); in the data active = inhibition above about 50%
# SARS 3CLpro inh-2 – confirmation of SARS coronavirus 3C-like protease inhibitors | shares compounds with SARS 3CLpro inh-1 | QFRET protease activity assay, 3CLpro | inhibition, % at 6 µM | actives 36% (n = 380); in the data active = inhibition above about 13%
# * marks the source's active call; other numbers are inactive results; i = inactive; nt = no result shown.
SMILES,PfHsp40 rescue,SARS 3CLpro inh-1,VHR inh abs,Vc quorum ag,MazF activator,BJeLR viability,SARS 3CLpro inh-2
COC(=O)c1ccc(-c2nc(CN3CCN(C(=O)c4ccco4)CC3)c(C)o2)cc1,nt,nt,nt,0,-19,nt,nt
Cc1noc(NS(=O)(=O)c2ccc(NC(=O)c3oc4ccc(Cl)cc4c3C)cc2)c1C,-1,12*,2,0,5,-5,7
O=C(Cc1cccs1)N(Cc1cccs1)C1(C(=O)NC2CCCC2)CCCCC1,0,5,20,4,-1,-10,nt
O=[N+]([O-])c1ccc(/C=C/c2ccc3ccccc3n2)cc1,0,1,41,2,-1,15,nt
CC(C)c1ccc(NC(=O)CSc2nc3ccsc3c(=O)n2Cc2ccc(C(=O)O)cc2)cc1,1,13*,13,0,-2,-10,5
O=C(O)c1cc(-c2c[nH]c3ccccc23)nc2ccc3ccccc3c12,-2,-1,16,0,-12,-5,nt
CS(=O)(=O)N(CC(=O)O)c1cc(C(F)(F)F)ccc1Cl,1,nt,nt,i,4,nt,nt
COc1cc(OC)c(OC)cc1/C=C1\Oc2cc(OCC(=O)N3Cc4ccccc4C[C@H]3C(=O)O)ccc2C1=O,1,12*,21,0,-75,-7,4
CCCOc1ccc(F)cc1-c1cc(C(=O)NCc2cc(C(F)(F)F)cc(C(F)(F)F)c2)[nH]n1,nt,nt,nt,0,nt,nt,nt
CN(CC(=O)NCc1cccnc1)S(=O)(=O)c1ccc(F)cc1,-2,4,26,0,12,-17,nt
Clc1nnc(NC2CCCCC2)c(Cl)c1Cl,nt,nt,nt,3,-7,nt,nt
C=CCN(CC=C)C(=S)NC(=O)Cc1cccc2ccccc12,1,2,22,0,5,5,nt
Cc1ccc(-c2nc3n(n2)Cc2ccccc2-3)cc1,1,-1,18,-7,8,20,nt
CN(CC(=O)Nc1ccc(F)cc1)C(=O)c1ccccc1Sc1ccccc1C#N,-1,nt,nt,i,-3,nt,nt
COc1ccc(C(C(=O)NCC2CCCO2)N(C(=O)Cn2nnc3ccccc32)c2ccc(NC(C)=O)cc2)c(OC)c1 (configuration not stated),1,18*,24,i,11,2,11
COc1ccc(N(C(=O)Cn2nnc3ccccc32)C2(C(=O)NC3CCCC3)CCCCC2)cc1,0,30*,-6,2,-1,6,43*
O=C(c1cncc(Br)c1)N1CCN(S(=O)(=O)c2ccccc2C(F)(F)F)CC1,0,17*,7,0,9,-10,12
CC(C)CC(=O)NC(c1ccccc1Cl)c1c(O)ccc2ccccc12 (configuration not stated),2,13*,-4,0,8,1,2
COc1cc(-c2n[nH]c(=S)n2-c2ccc(Br)cc2)cc(OC)c1OC,0,4,26,0,9,10,nt
COC(=O)C1=C(C)NC(=S)NC1c1ccc(-c2ccccc2C(=O)OC)o1 (configuration not stated),-2,13*,16,0,-3,10,-5
O=C(C1CCC(CNS(=O)(=O)c2ccccc2)CC1)N1CCOCC1 (configuration not stated),nt,-4,36,0,2,0,nt
Cc1cn([C@H]2C[C@H](O)[C@@H](CCC(=O)NCc3ccc(N(C)C)cc3)O2)c(=O)[nH]c1=O,nt,nt,nt,-2,12,nt,nt
CCOc1ccc(C(NC(=O)CC)c2c(O)ccc3ccccc23)cc1 (configuration not stated),3,2,8,i,8,2,nt
Cc1nnc(SC(=O)N2c3ccccc3Sc3ccccc32)s1,7,24*,-9,i,9,7,38*
Cc1cccc(Nc2nnc(SCC(=O)Nc3ncc(C(F)(F)F)cc3Cl)s2)c1C,3,13*,-2,i,-2,-13,3
SMILES,PfHsp40 rescue,SARS 3CLpro inh-1,VHR inh abs,Vc quorum ag,MazF activator,BJeLR viability,SARS 3CLpro inh-2
CCN(CC)CC(O)c1ccc2ccc3ccc(O)cc3c2c1 (configuration not stated),-1,nt,nt,-8,7,nt,nt
Cc1ccc(N2C(=O)c3cccc4c(N5CCN(C)CC5)ccc(c34)C2=O)c2cccnc12,nt,-1,12,nt,-81,1,nt
COC(=O)c1ccc(NC(=O)c2ccc(NC(=O)c3ccco3)cc2)cc1,-2,13*,-3,-8,-133,4,-1
O=C(N/N=C\c1c(O)ccc2ccccc12)c1cncc(Br)c1,7,29*,26,28,-175,13,26*
O=C(NCc1ccc(F)cc1)c1ccc(S(=O)(=O)Nc2cccc(C(F)(F)F)c2)cc1,2,18*,6,0,-1,-7,11
COc1cc2c(cc1OC)C(c1ccccc1O)NCC2 (configuration not stated),-1,-2,21,-1,2,23,nt
Cc1ccc2[nH]c3c(c2c1)CN(C(=O)CN1c2ccc(F)cc2CCC1C)CC3 (configuration not stated),0,44*,36,i,3,0,28*
COc1cc(OC)c(OC)cc1/C=N/n1c(COc2ccccc2)n[nH]c1=S,0,0,-5,0,6,3,nt
Cc1oc(-c2ccccc2F)nc1CS(=O)(=O)CC(=O)NCc1ccccc1Cl,0,-3,-2,0,-7,-7,nt
O=C(OCC(=O)N1c2ccccc2Sc2ccccc21)c1cccnc1,0,21*,10,0,4,-8,22*
COC(=O)c1cc2sccc2n1CC(=O)Nc1ccc(OC)c(OC)c1OC,0,14*,16,i,-11,-12,-4
CN(C)S(=O)(=O)c1cccc(NC(=S)N/N=C/c2cc(Br)ccc2O)c1,0,15*,9,-3,-27,8,5
Cc1ccc(C)c(OC(C)C(=O)Nc2nccs2)c1 (configuration not stated),0,13*,19,0,2,-7,0
CC1=C(C(=O)Nc2cccc(C(=O)NC3CCCC(C)C3C)c2)SCCO1 (configuration not stated),2,-2,-2,0,15,-10,nt
CC1(C(=O)Nc2ccc3c(c2)OCCO3)CCN1C(=O)C1(c2ccc(Cl)cc2)CC1 (configuration not stated),nt,nt,nt,i,nt,nt,nt
CN(CCc1ccccc1)C(=O)c1cc(COc2cccc(C(F)(F)F)c2)on1,0,13*,-13,-1,-2,-1,7
O=C(NC(=O)c1cccc(F)c1)Nc1nc(-c2ccc(F)cc2)cc(C(F)(F)F)n1,0,5,9,0,21,nt,nt
CCCCOc1ccc(CONS(=O)(=O)c2ccc(NC(C)=O)cc2)cc1Cl,5,19*,-1,i,-3,2,8
Cc1cccc2cc(C#N)c(SCC(=O)NCc3cccs3)nc12,-1,8,2,i,9,1,nt
O=C(O)c1ccc(CN(Cc2ccccc2)S(=O)(=O)c2ccc(Cl)cc2)cc1,2,13*,22,0,3,-3,4
